Screening results as filed in PubChem.
Sampled rows, rich in hits. Any-hit rate of the full collection: about 18%.
DT40 TDP1 no CPT: qHTS for Inhibitors of human tyrosyl-DNA phosphodiesterase 1 (TDP1): qHTS in cells in absence of CPT | AID 686978, 2013 | Potency, µM (top dose mostly 46.2 µM), inactives show at the top dose activity change, negative = growth inhibition, usual class: inhibitors | 15% of 420,000 active | DT40 Tdp1-/- hTDP1 cells, no CPT, ATP luminescence, 48 h; note: potency is the fitted concentration of half-maximal effect; % is set by controls: 0 for no effect and ±100 for the full control effect; nearly all actives have a fitted effect of over 55% in size
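Chicken DT40 Tdp1-/- cells stably complemented with human TDP1 were seeded at 400 cells/well with DMSO in place of 20 nM camptothecin. After compound pinning, cells grew at least 48 hr at 37 °C; viability read by CellTiter-Glo luminescence.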
TDP1 cell CPT: growth inhibition of DT40 Tdp1-/-;hTDP1 cells with camptothecin (screen for TDP1 inhibitors); Potency, µM (series often up to 46.2 µM), for the others: at the highest dose activity change, negative = growth inhibition, hits mostly inhibitors; chicken DT40 Tdp1-/-;hTDP1 cells + 20 nM CPT, ATP luminescence, 48 h; 12% of 420,000 active; AID 686979; note: potency is the fitted concentration of half-maximal effect; % is set by controls: 0 for no effect and ±100 for the full control effect; nearly all actives have a fitted effect of over 55% in size
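Chicken DT40 Tdp1-/- cells stably complemented with human TDP1 were seeded at 400 cells/well in medium containing 20 nM camptothecin, exposed to pin-transferred compounds, and grown at 37 °C for at least 48 hr. Viability was read as ATP luminescence.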
TDP1 block: inhibitors of human tyrosyl-DNA phosphodiesterase TDP1; 0.28% of 350,000 active; Q9NUW8; AID 485290; Potency, µM (doses to about 130 µM), for inactives: at the highest dose activity change, negative = inhibition, most hits filed as inhibitors; recombinant TDP1, AlphaScreen DNA substrate cleavage; note: potency is the fitted concentration of half-maximal effect; % is set by controls: 0 for no effect and ±100 for the full control effect; nearly all actives have a fitted effect of over 40% in size
Target sequence (Q9NUW8 whole entry, looked up): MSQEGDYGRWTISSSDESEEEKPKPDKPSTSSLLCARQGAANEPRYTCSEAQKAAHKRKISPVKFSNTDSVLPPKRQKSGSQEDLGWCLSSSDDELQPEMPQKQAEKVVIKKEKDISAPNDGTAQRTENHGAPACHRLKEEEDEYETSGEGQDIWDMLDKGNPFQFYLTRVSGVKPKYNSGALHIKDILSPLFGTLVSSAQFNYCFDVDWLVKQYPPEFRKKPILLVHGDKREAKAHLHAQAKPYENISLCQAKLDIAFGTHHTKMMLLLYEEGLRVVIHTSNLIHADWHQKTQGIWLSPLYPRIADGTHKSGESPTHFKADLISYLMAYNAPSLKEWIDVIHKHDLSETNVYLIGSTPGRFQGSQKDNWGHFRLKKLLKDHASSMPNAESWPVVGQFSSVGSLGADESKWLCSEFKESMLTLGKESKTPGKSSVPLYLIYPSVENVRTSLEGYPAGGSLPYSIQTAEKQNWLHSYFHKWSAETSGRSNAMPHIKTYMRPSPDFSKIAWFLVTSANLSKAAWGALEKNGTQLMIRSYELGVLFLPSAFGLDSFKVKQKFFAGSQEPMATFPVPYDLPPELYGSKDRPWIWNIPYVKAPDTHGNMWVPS
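Recombinant human Tdp1 (E. coli-expressed, 1 nM final) preincubated with compounds 15 min at room temperature, then 5'-biotin/3'-phosphotyrosine-FITC DNA substrate (15 nM final) added for 5 min. AlphaScreen beads (10 ug/ml final) added 10 min; cleavage lowers signal.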
IL-1B inflam inh: inflammasome signaling inhibition, IL-1 beta readout. activity change, % at 57.5 µM. AID 743279. THP-1 LPS/ATP IL-1B secretion, AlphaLISA, 16 h; stronger effect = lower value. 4.7% of 360,000 active; in the data active = activity change below about -50%; inconclusive = mostly about -30% to -49%; note: % is set by controls: 0 for no effect and ±100 for the full control effect
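Secreted IL-1B measured by AlphaLISA bead assay after 16 h compound exposure of THP-1 cells; compounds (final up to 57.5 uM) added 1 h before LPS (250 ng/mL) and ATP (1.25 mM) stimulation; lower signal means less secretion.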
TGFb inhibitor: inhibitors of TGF-b signaling; HepG2 CAGA-GFP TGF-b/SMAD3 reporter, GFP fluorescence, 18 h; TGF-beta stimulated, 500 pg/mL final; Potency, µM (highest dose often 46.1 µM), without a hit: top-dose activity, negative = inhibition, most hits filed as inhibitors; 1.2% of 410,000 active; AID 588855; note: potency is the fitted concentration of half-maximal effect; % is set by controls: 0 for no effect and ±100 for the full control effect; nearly all actives have a fitted effect of over 65% in size
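HEPG2 CAGA-GFP cells (1000/well, DMEM with 1% FBS) were pre-incubated 2 h at 37 degrees C, given compound by pin tool, then stimulated with TGF-beta at 500 pg/mL final for 18 h before per-cell GFP fluorescence imaging.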
HepG2 viability: HepG2 cytotoxicity, counter-screen for TGF-b inhibitors; HepG2 CAGA-GFP viability, ATP luminescence, 18 h; Potency, µM (highest dose often 46.1 µM), without a hit: at the top dose activity change, negative = cytotoxicity, usual class: cytotoxic; 0.76% of 410,000 active; AID 588856; note: potency is the fitted concentration of half-maximal effect
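CellTiter-Glo luminescence gave cytotoxicity after 18 hours at 37 degrees C. The cells were HepG2 CAGA-GFP in 1% FBS DMEM, stimulated with 500 pg/mL TGF-beta after compound addition. %Activity was normalised to no-cell wells (complete cell-killing) and DMSO (no toxicity), and curves were fitted and classified.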
Starred values were filed as active, the others as inactive; i = inactive; ? = inconclusive; . = no result shown; [ ] = remark or other dose. Unless noted, calls come from the whole dose curve; as a rule, active = well fitted curve in the direction sought with a large enough effect; inconclusive = small, poorly fitted or top-dose-only effect, or another doubt; inactive = no such curve, though single readings can be large; an effect the other way counts as inactive or inconclusive.

SMILES	DT40 TDP1 no CPT	TDP1 cell CPT	TDP1 block	IL-1B inflam inh	TGFb inhibitor	HepG2 viability
CC(NC(=O)Cc1ccc(Br)cc1)c1ccccc1 (stereo not given)	-22%	-9%	2%	1	?	-14%
COc1cc(OC)cc(-c2cc3nc(C)c(CCC(=O)O)c(C)n3n2)c1	?	-29%	0%	29	0%	0%
CN1/C(=C\C(=O)COC(=O)c2ccc([N+](=O)[O-])o2)C(C)(C)c2ccccc21	-15%	-11%	9%	8	?	8%
CCc1cccc(NC(=O)c2coc(=O)c3ccccc23)c1	?	-26%	3%	.	-4%	-28%
Cc1cc(C)cc(NC(=S)Nc2ccccn2)c1	10µM*	13µM*	8%	i	?	-44%
Cc1ccccc1CN1C(=O)c2ccccc2S(=O)c2ccc(C(=O)N3CCOCC3)cc21 (stereo not given)	0%	2%	3%	.	?	3%
c1ccc(-c2nc(NCCCn3ccnc3)c3ccccc3n2)cc1	-18%	1%	9%	-73*	-9%	-14%
CCCCCNC(=O)C(c1cccc2ccccc12)n1c(=O)c(-c2ccco2)nc2ccccc21 (stereo not given)	?	?	.	1	.	.
Cc1ccc(-n2nc(CO)c(C(=O)NCCCc3ccccc3)n2)cc1C	-24%	-19%	9%	.	?	-22%
COc1ccc(CN2CC[C@H]3C=CC[C@@H](C(=O)NCc4cccnc4)[C@H]3C2=O)cc1OC	2%	13%	.	.	0%	17%
COc1cccc(-c2nc(NCc3ccccc3)c3ccccc3n2)c1	16µM*	?	.	.	.	.
CC1=C(C(=O)N(C(C)C)C(C)C)CC(CC(=O)NCc2cccs2)C(=O)N1Cc1ccc(C(C)(C)C)cc1 (stereo not given)	23µM*	?	.	-59*	?	16µM*
COc1cccc(CC(=O)N[C@@H](CCSC)c2nc3ccccc3[nH]2)c1	?	?	7%	-10	-4%	1%
COc1ccc(OC)c(NC(=O)Nc2nc(CN)cs2)c1	?	?	.	-8	3%	-2%
COCc1nc2ccccc2n1Cc1c(F)cccc1Cl	13µM*	18µM*	2%	3	-1%	-5%
CN(C)S(=O)(=O)c1cccc(C(=O)Nc2cc3c(cc2C(=O)O)OCCCO3)c1	9%	21%	.	-13	1%	-3%
C=C(C)[C@@H]1CCC2(C(=O)O)CC[C@]3(C)[C@H](CC[C@@H]4[C@@]5(C)CCC(=O)C(C)(C)[C@@H]5CC[C@]43C)[C@@H]12 (stereo not given in full)	3.7µM*	2.9µM*	3%	54	-21%	-15%
COc1cc(CCc2ccccc2)c(C(=O)O)c(O)c1C/C=C(/C)CCC=C(C)C	16µM*	?	-3%[56.1 µM]	35	13µM*	14µM*
COc1ccc(OC)c(NC(=O)CC2SC(=Nc3ccccc3)N(CCc3ccccn3)C2=O)c1 (stereo not given)	?	23µM*	5%	?	?	-12%
Cc1c(C(=O)O)sc2nc(/C=C/c3ccccc3OC(F)F)[nH]c(=O)c12	-5%	-7%	71µM*	18	-6%	-9%
OCc1nc2ccccc2n1CCCc1ccccc1	?	16µM*	.	9	-11%	6%
O=c1[nH]c(CN2CCc3ccccc3C2)nc2ccccc12	-22%	?	5%	44	5%	-7%
CC(C)(C)OC(=O)NCCCCCNC(=O)c1nc[nH]c1C(=O)N1CCN(C(=O)OC(C)(C)C)CC1	16µM*	?	-2%	5	-2%	-3%
Cc1ccc(NS(=O)(=O)N2CCCCC2)cc1	0%	22%	.	15	1%	4%
O=C(Nc1nc(-c2ccccn2)cs1)c1cc(S(=O)(=O)N2CCOCC2)ccc1F	2.3µM*	2.6µM*	2%	97	3%	11%
SMILES	DT40 TDP1 no CPT	TDP1 cell CPT	TDP1 block	IL-1B inflam inh	TGFb inhibitor	HepG2 viability
CCOc1ccc(N(CC(=O)NC2CCCCC2)C(=O)CCC(=O)Nc2nccs2)cc1	0%	-3%	.	-18	5%	14%
Cc1cc(C(=O)NNC(=O)c2ccc(C)s2)c(C)o1	-26%	-1%	-1%	-6	-12%	-2%
CCOC(=O)c1c(C)[nH]c(C)c1S(=O)(=O)N1CCCC(C(=O)Nc2cc(C)ccc2C)C1 (stereo not given)	-13%	-21%	5%	.	-7%	7%
COCCN(CC1CCCN(C2Cc3ccccc3C2)C1)C(=O)CCC(N)=O (stereo not given)	?	6%	.	-52*	-2%	-17%
COc1cccc(CNC(=O)c2cccn2-c2nnc(N3CCCC3)s2)c1	?	?	8%	.	?	2%
CCOCCCNC(=O)c1ccc2c(c1)N=C(CC)c1cc(Br)ccc1S2	0.033µM*	0.037µM*	5%	-11	?	-22%
O=c1[nH]c2cc3c(cc2cc1C(c1nnnn1Cc1ccccc1)N1CCCc2ccccc21)OCO3 (stereo not given)	23µM*	21µM*	5%	28	5%	-6%
O=C(CCC(=O)N1CCN(c2ccc(O)cc2)CC1)c1cccs1	23µM*	?	4%	8	1%	9%
COCCN(C(=O)COC(=O)CCSc1ccc(F)cc1)c1c(N)n(Cc2ccccc2)c(=O)[nH]c1=O	-15%	-23%	-1%	8	0%	0%
O=S(=O)(c1cccc(Cl)c1)n1c(/C=C/c2ccccc2Cl)nc2ccccc21	13µM*	18µM*	3%	.	?	10µM*
O=C1c2ccccc2NC2CCCCC12 (stereo not given)	23µM*	?	4%	16	4%	-39%
Cc1ccccc1NC(=O)N1CCCC1C(=O)NCc1cccs1 (stereo not given)	-6%	-7%	0%	-19	-28%	-11%
COc1ccccc1CNC(=O)C1(c2cccs2)CCOCC1	?	-26%	0%	.	-22%	2%
O=C(NCc1ccco1)c1ccc(N2CCOCC2)c([N+](=O)[O-])c1	0%	17%	5%	0	0%	-22%
CC(C)(COC(=O)c1ccccc1)N1CC2CCC(C1)O2	-4%	6%	.	23	-2%	4%
